This test concerns VDR:RXRa (NR concentration 270 nM, RXRa partner concentration 90 nM). Nature of the test: PBM binding z-score (relative to random genomic background probes); higher = stronger binding; sequences stand for … in GC…GCGATTGACAGCGTAGAATGAAGG
The protocol: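 Protein-binding microarray (Agilent 4x180K custom design, double-stranded 60-nt probes: 5' GC cap, 34-nt variable region, 24-nt constant primer region; full probe sequence given). Purified or IVT nuclear receptor:RXRα heterodimers (3:1 NR:RXRα, mostly 270:90 nM) or homodimers were incubated for 1 h in PBS with 2% milk and no ligand, then detected with Alexa488 antibodies. Fluorescence from o1-orientation probes (~5 replicates averaged) was converted to z-scores against 500 random hg19 background probes. Variable regions are seed direct-repeat (DR0–DR5) sites, all their single-nucleotide variants and half-site ablations.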
For the sequence TCTGCTAGGTCAGGTGGTCAGCTAACGAGCTGCC, the PBM binding z-score amounted to 0.132.
The result for GACACAGGGTCAGCTAGAGGCCAGAGTATGGAAA reads 3.19.
The result for CCTAGTTGGTCAGGAGGTCCCACACCGGATATGA reads 0.0687.
The result for CTCGAAAGGTCGTGGTCAGGTGAGTATACCAAAC reads 3.61.
For the sequence AGCGAAAGGTCGAAGGTGAGTATACCCACCCGAA, the PBM binding z-score was found to be 2.8.
As to CCGAGTAGGTTACGAGGGGGCTTTCAGTGCGAAT, the PBM binding z-score is 2.13.
The result for ATATGGAGGTTAGCTGGGGTCATTCAGACTAGGC reads 6.86; that for TAGCCTAGGTCCTTCAGGGGCCAGTATAGAAAGC, -0.708; that for CCTAGTTGGTCAAGGTCCCACACGCTATAGGTAC, 0.398.
Under TGAATGACGTTAAAGATCAGGGAACGTGGCGTCG stands -0.237; under CTATGTAGGTTATGGGGGTCATTCAGTTTGAAAG, 7.53.
Under ATATGTCGGTTAGGGTCATTCAGAAAGTAGGGAA stands 4.56.
Consider CGGACTGGGGCAAAGGTTACCATACTCAGTACGA, for which the PBM binding z-score amounted to 1.9.
In turn, CCGAGTAGGTTACGAGTGGGCATTCAGTGCGAAT gave a PBM binding z-score of -0.217.
Sequence GCTGCTCGGTCAACTGATGGTCAGCTAAAGCTCG came in with a PBM binding z-score of -0.285.
Under CGAACTAGGTCACCACGACAGTGAAGAGGTTGGA stands 2.04; under CCTTACGGGTCACTGACAGGTCATAGCATTTGGA, 5.38; under CCGAGTAGGTTACGAGGCGGCATTCAGTGCGAAT, -0.141.
The result for GCTGCTAGGTCAACTGATGGTGAGCTAAAGCTCG reads 1.13; that for CAAACTAGGTCACGAAAGGTCAACGTCGAATGAC, 6.9.
For ATATGTAGGTTAGGGTCATTAAGAAAGTAGGGAA, the PBM binding z-score worked out at 3.86.
Sequence CCGAGTAGGTTCCGAGGGGGCATTCAGTGCGAAT displayed a PBM binding z-score of 4.09.
The result for TCGAGTCGGTTACGGGGGCATTCAGGGATGAAGA reads 2.73.
Under CCAACTAGGTCATTGACAGGACAGTGAATAGTAA stands 2.29; under CCGAGTAGGTTACGAGAGGGCATTCAGTGCGAAT, 4.33; under TTACCAAGGTGAAAGGTCGGTGATGCACGCCTTG, 1.38.
Under CCTACTGGGCCATTCAGAGGACATTGATCATATG stands -0.347; under ATCGAAAGGTCGAAAGTGAGTATACCCACCCGAA, 2.18.
TCTTGTAGATCAAAGGTCAAGAAAGCCGAAGCCT: the PBM binding z-score stood at 4.14.
Consider TCTAGCTGGTCACGGAGGTCACACACGACGGGTA, for which the PBM binding z-score is 6.05.
Under GCTCGGGGGACAAGGTCAGAGCTTTGTCCGTAGA stands 3.07.
The result for ATATGTAGTTTAGGGTCATTCAGAAAGTAGGGAA reads 4.64; that for CGAACTAGGTCAGAGCAGGACAGTGAAGGATGAT, 0.711; that for CGTCCAAGGTCACAGGAGGTCAGTGAAGACAGAT, 6.62.
Sequence GCTGCTAGGTCAGGTTGGTCAACTAACGGGTACG came in with a PBM binding z-score of 0.9.
The result for ATATGTAGGTTAGGGTCCTTCAGAAAGTAGGGAA reads 0.818; that for TCTAGTTGGTCAAAGGTCTCACACTCGAAATGCG, 1.42.
The result for TAGCCTAGGTCATTGGGCTAGTATAGTACGCATC reads 2.03.
CTATGTAGGTTAAGGGGGTCATTAAGTTTGAAAG registered a PBM binding z-score of 7.64.
The result for CGAACTAGGTCGAAGGACAGTGAAAGGCGACGTA reads -0.183.
